UBC13 polyUb: blocks human UBC13 polyubiquitin chain formation. TR-FRET. inhibition, % at 20 µM. 330,000 tested, 0.47% active; in the data active means inhibition above about 45%, passing the limit was not always enough; inconclusive means no clear call, values can overlap the other calls
MEKK2wt PB1 HTS: raises or lowers MEK5 binding to wildtype human MEKK2 PB1 domain; 290,000 tested, 1.1% active; binding response (% of control), % at 10 µM; Q9Y2U5; bead flow cytometry, Alexa488-MEK5 binding to MEKK2 WT; actives lie on both sides; in the data active means binding response below about 67% or above about 130%; inconclusive means no clear call, values can overlap the other calls; inactive means in between
Rce1 inhib: inhibitors of yeast Ras-converting enzyme | Q03530 | yeast membranes, quenched prenylated peptide cleavage fluorescence | calls only | 290,000 tested, 0.27% active | AID 2563;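 active means fall in fluorescence gain of 50% or more versus controls, with final raw signal at or below 3038400; inconclusive means same 50% fall but final raw signal above 3038400; inactive means fall in fluorescence gain under 50%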
MEKK3 PB1 HTS: modulators (inhibitors or enhancers) of MEK5 binding to human MEKK3 PB1 domain; Q99759; bead-based flow cytometry, Alexa488-MEK5 binding to MEKK3; actives lie on both sides; 0 = blocked by unlabeled MEK5, 100 = vehicle; binding response (% of control), % at 10 µM; 290,000 tested, 1.4% active;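 active means binding response more than 3 SD above or below the average of its plate-row segment, actives on both sides; inconclusive means wells at one plate position flagged as instrument error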;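 further: Alexa488 bead fluorescence after subtracting the streptavidin-only scavenger bead signal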
Target sequence (Q99759 whole entry, looked up, the tested form may be a part): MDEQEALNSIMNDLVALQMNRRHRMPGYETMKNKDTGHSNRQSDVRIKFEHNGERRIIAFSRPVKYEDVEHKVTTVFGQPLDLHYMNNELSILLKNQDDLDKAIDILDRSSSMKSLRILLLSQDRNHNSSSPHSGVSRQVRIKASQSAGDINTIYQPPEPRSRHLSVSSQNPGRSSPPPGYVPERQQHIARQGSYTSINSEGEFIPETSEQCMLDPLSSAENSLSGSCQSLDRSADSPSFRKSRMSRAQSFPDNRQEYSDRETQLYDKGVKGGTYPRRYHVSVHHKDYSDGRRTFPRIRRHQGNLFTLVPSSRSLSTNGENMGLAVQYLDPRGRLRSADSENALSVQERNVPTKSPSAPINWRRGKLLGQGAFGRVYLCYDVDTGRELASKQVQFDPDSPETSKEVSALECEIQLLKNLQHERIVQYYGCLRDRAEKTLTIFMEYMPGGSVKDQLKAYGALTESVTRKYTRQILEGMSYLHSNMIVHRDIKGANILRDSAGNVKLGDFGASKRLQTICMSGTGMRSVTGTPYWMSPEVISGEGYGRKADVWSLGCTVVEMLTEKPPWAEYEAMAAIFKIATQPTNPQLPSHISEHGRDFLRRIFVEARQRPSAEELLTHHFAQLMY
MEKK2mut PB1 HTS: signal of MEK5 binding to mutant human MEKK2 PB1 domain | bead flow cytometry, Alexa488-MEK5 binding to MEKK2 mutant | 290,000 tested, 0.35% active | percent response, % at 10 µM | AID 1530; in the data active means percent response above about 24%, passing the limit was not always enough
MEKK2wt confirm: raises or lowers MEK5 binding to wildtype human MEKK2, retest | shares compounds with MEKK3 PB1 HTS | 5,900 tested, 2.4% active | binding response (% of control), % at 10 µM | bead flow cytometry, Alexa488-MEK5 binding to MEKK2 WT; actives lie on both sides; in the data active means binding response below about 16% or above about 210%; inactive means in between
MEKK2mut-MEK5: signal of MEK5 binding to mutant human MEKK2, retest. shares compounds with MEKK3 PB1 HTS. AID 1893. bead flow cytometry, Alexa488-MEK5 binding to MEKK2 mutant. 5,900 tested, 2% active. percent response, % at 10 µM; in the data active means percent response mostly above about 71%, no sharp cut-off; inactive means mostly below about 38%;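 further: higher means compound restores mutant binding toward wildtype level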
MEKK3-MEK5 inh: confirmation of inhibitors of MEK5 binding to human MEKK3. shares compounds with MEKK3 PB1 HTS. bead flow cytometry, Alexa488-MEK5 binding to MEKK3; stronger effect = lower value. binding response (% of control), % at 10 µM. 5,900 tested, 1.8% active;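 active means binding response below 72% of control, or above a set upper limit, though filed actives all read lower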
A number is an active result; . = inactive; ? = inconclusive; / = no result given; + = active, no number; [ ] = remark or other dose. A selection: hits, their analogues and other compounds. The true share with any hit is near 2.5%.

SMILES	UBC13 polyUb	MEKK2wt PB1 HTS	Rce1 inhib	MEKK3 PB1 HTS	MEKK2mut PB1 HTS	MEKK2wt confirm	MEKK2mut-MEK5	MEKK3-MEK5 inh
COc1ccccc1OCC(=O)NCCSCc1ccc(Cl)cc1	.	.	.	132	.	.	.	.
CC1(CC(=O)N/N=C/c2cc3c(cc2Br)OCO3)OCCO1	.	.	.	.	.	/	/	/
COc1cccc(N(CC(=O)NCc2ccco2)C(=O)CCC(=O)Nc2nccs2)c1	.	.	.	.	.	/	/	/
S=c1nc(SCc2ccccc2)[nH]c2ccccc12	?	.	.	49[inhibitor]	.	.	.	.
O=C(O)C1CCC(Cn2c(SCc3cc(=O)n4ccccc4n3)nc3ccsc3c2=O)CC1 (configuration not stated)	.	.	.	.	.	/	/	/
COC(=O)N1C(=O)[C@@](c2ccccc2)(C(C)C)N1C(=O)OC	.	.	.	.	.	/	/	/
CCC(=O)NCCc1c[nH]c2ccccc12	.	.	.	.	.	/	/	/
Cc1cc2cc(CN(CC3CCCO3)C(=S)NCc3ccco3)c(=O)[nH]c2cc1C (configuration not stated)	.	.	.	147	.	.	.	.
C[C@@H]1[C@H](O)C[C@@]23COC(=O)C2=CCC[C@@H]3[C@@]1(C)CC/C(=C/CO)CO	.	/	/	/	/	/	/	/
NC(=S)N=Nc1c(O)n(Cc2ccccc2)c2ccccc12	.	.	.	.	.	/	/	/
CCN1CCOC(CC(=O)Nc2ccc([N+](=O)[O-])cc2)C1=O (configuration not stated)	.	.	.	.	.	/	/	/
Cc1cc(=O)oc2c3c(cc(OCC(=O)N4CCC[C@H]4C(=O)O)c12)OC(C)(C)CC3	.	.	?	.	.	/	/	/
O=C(CC(c1ccco1)S(=O)(=O)c1ccccc1)c1ccccc1 (configuration not stated)	.	.	.	136	.	.	.	.
CCCCc1ccc(NC(=O)N[C@@H](CC(C)C)C(=O)O)cc1	.	.	.	2.0[inhibitor]	.	.	.	.
COc1ccc(S(=O)(=O)Nc2ccccc2C(=O)N2CCOCC2)cc1C	.	.	.	.	.	/	/	/
COC(=O)CCC(C)N1CCC(Oc2ccc(C(=O)NCc3ccccn3)cc2)CC1 (configuration not stated)	.	.	.	.	.	/	/	/
O=C(NNCC(O)COc1ccccc1)c1ccccc1 (configuration not stated)	.	.	.	138	.	.	.	.
Nc1nc(-c2cccc(NS(=O)(=O)c3ccccc3)c2)cs1	.	.	.	82[inhibitor]	.	.	.	.
O=C(CCSCc1ccc(Cl)cc1)NCCc1ccccc1	.	.	.	142	.	.	.	.
Cc1cccc(NC(=O)COC(=O)c2cc(C)oc2C)c1	.	.	.	129	.	.	.	.
C#CCOCCOCCOCCNc1nc(N2CCN(C(=O)C(Cc3cc4ccccc4[nH]3)n3cc(C(N)C(C)CC)nn3)CC2)nc(N2CCN(C(=O)C(Cc3cc4ccccc4[nH]3)n3cc(C(N)C(C)CC)nn3)CC2)n1 (configuration not stated)	94	254	.	.	105	254	107	.
O=C(Cc1c[nH]c2ccccc12)NCc1cccs1	.	.	.	136	.	.	.	.
COc1ccc(C(=O)Nc2ccc(C(=O)N3CCC(C)CC3)cc2)cc1OC	.	.	.	.	.	/	/	/
CC(C)(C)c1ccc(NC(=O)Nc2ccc(F)cc2)cc1	.	.	.	130	.	.	.	.
c1ccc(Nc2nc(Nc3ccccc3)nc(N3CCNCC3)n2)cc1	.	154	.	.	.	.	.	.
SMILES	UBC13 polyUb	MEKK2wt PB1 HTS	Rce1 inhib	MEKK3 PB1 HTS	MEKK2mut PB1 HTS	MEKK2wt confirm	MEKK2mut-MEK5	MEKK3-MEK5 inh
Cc1cc(C)cc(Oc2ccc(NC(=O)C3CC=CCC3C(=O)O)cc2)c1 (configuration not stated)	.	.	.	75.0[inhibitor]	.	.	.	.
Cc1c(C(=O)NC2CCCc3ccccc32)oc2ccc(S(=O)(=O)N3CCCC3)cc12 (configuration not stated)	.	.	.	.	.	/	/	/
COc1cc(O)c(C(CCN2CCOCC2)c2cc(OC)c(OC)c(OC)c2)c(OC)c1 (configuration not stated)	.	142.0	.	.	.	.	.	.
CC(=O)Nc1ccc(NC(=O)CSc2nnnn2-c2ccc(F)cc2)cc1	.	.	.	.	.	/	/	/
CCN(CC)C(=O)CSC1=Nc2ccccc2C2=NC(c3ccccc3)C(=O)N12 (configuration not stated)	.	.	.	.	.	/	/	/
Cc1cc(C)nc(N/N=C/c2ccccc2Cl)n1	.	.	.	.	.	/	/	/
Cc1ccc(C(=O)O/N=C(\N)c2ccc(Br)cc2)cc1C	.	1.0[inhibitor]	.	2.0[inhibitor]	.	.	.	.
Cc1cc(Br)ccc1-n1[nH]c(C)c(C=Nc2cccc3nsnc23)c1=O	.	41[inhibitor]	.	.	.	.	.	.
Cc1ccc(S(=O)(=O)N(C(=N)N)c2nc(N(C)C)nc(N(C)C)n2)cc1	.	.	.	.	.	/	/	/
CC(OC(=O)c1cccs1)C(=O)NCCc1ccccc1 (configuration not stated)	.	.	.	.	.	/	/	/
Cc1nc2nc(SCC(=O)NCCN3CCOCC3)nn2c(C)c1Cc1ccccc1	.	.	.	.	.	/	/	/
COc1cccc(OC)c1OC(=O)/C=C/c1ccc(C)o1	.	.	.	.	.	/	/	/
COc1ccc(C(=O)NCc2nnc(SCC(=O)Nc3ccccc3F)o2)cc1	.	3.0[inhibitor]	.	3.0[inhibitor]	.	.	.	.
Cc1cccc(NS(=O)(=O)c2ccc3c(c2)Cc2cc(S(=O)(=O)Nc4cccc(C)c4C)ccc2-3)c1C	/	-3.0	/	.	.	/	/	/
OC(CNCCc1ccc(Cl)cc1)COc1cc(Cl)ccc1Cl (configuration not stated)	.	.	.	.	26	.	.	.
CCOC(=O)c1sc(NC(=O)c2cc3n(n2)C(C(F)(F)F)CC(c2ccccc2)N3)c(C(=O)OCC)c1C (configuration not stated)	.	.	.	81[inhibitor]	.	.	.	.
O=c1c2ccccc2nc(/C=C/c2c[nH]c3ccccc23)n1-c1ccc([N+](=O)[O-])cc1	.	.	.	75[inhibitor]	.	.	.	.
COc1ccc(N2C(=O)/C(=C/c3cccs3)NC2=S)cc1	.	.	.	141	.	.	.	.
CCN(CC)CCNC(=O)CS(=O)Cc1nc(-c2ccc(Cl)cc2)oc1C (configuration not stated)	.	.	.	49.0[inhibitor]	.	.	.	.

Screens from PubChem.
